Measured values taken from PubChem BioAssay (NCI).
Several values for one entry are separate records, joined by “and”; a condition that tells them apart may be missing. Equal entries are not always repeated. About 83,000 compounds went through this panel and 20% of them were active in at least one assay; those are over-represented in the sample as a whole.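 The test compound was applied at a single concentration to cells in 96-well plates for 48 hours, and percent growth was recorded.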 Activity calls are given as the source filed them. How the source made its calls: active means growth percent below 10; inactive means the rest.

What was measured:
Test in all cases: NCI-60 one-dose screen, 48 h (100 = growth as untreated, 0 = no growth, -100 = all killed)
Conditions in all cases: 10 µM
NCI-H23 lung = test system: NCI-H23 lung
NCI-H226 lung = test system: NCI-H226 lung
NCI-H322M lung = test system: NCI-H322M lung
HOP-62 NSCLC = test system: HOP-62 NSCLC
NCI-H460 lung = test system: NCI-H460 lung
HOP-92 NSCLC = test system: HOP-92 NSCLC
NCI-H522 lung = test system: NCI-H522 lung
A549/ATCC NSCLC = test system: A549/ATCC NSCLC
786-0 renal = test system: 786-0 renal
COLO 205 colon = test system: COLO 205 colon
DU-145 prostate = test system: DU-145 prostate
K-562 leukemia = test system: K-562 leukemia
MALME-3M melanoma = test system: MALME-3M melanoma
MDA-MB-231 breast = test system: MDA-MB-231 breast
RXF 393 renal = test system: RXF 393 renal
SF-268 CNS = test system: SF-268 CNS
SF-295 CNS = test system: SF-295 CNS
SF-539 CNS = test system: SF-539 CNS
UACC-257 melanoma = test system: UACC-257 melanoma
M14 melanoma = test system: M14 melanoma

| Compound | growth (NCI-H23 lung) | growth (NCI-H226 lung) | growth (NCI-H322M lung) | growth (HOP-62 NSCLC) | growth (NCI-H460 lung) | growth (HOP-92 NSCLC) | growth (NCI-H522 lung) | growth (A549/ATCC NSCLC) | growth (786-0 renal) | growth (COLO 205 colon) | growth (DU-145 prostate) | growth (K-562 leukemia) | growth (MALME-3M melanoma) | growth (MDA-MB-231 breast) | growth (RXF 393 renal) | growth (SF-268 CNS) | growth (SF-295 CNS) | growth (SF-539 CNS) | growth (UACC-257 melanoma) | growth (M14 melanoma) |
| --- | --- | --- | --- | --- | --- | --- | --- | --- | --- | --- | --- | --- | --- | --- | --- | --- | --- | --- | --- | --- |
| COc1ccccc1[As]=[As]c1ccccc1OC (stereo not drawn) | -86.8% (active) | -93.5% (active) | -80.8% (active) | -94.8% (active) | -42.6% (active) | -85.1% (active) | -80.6% (active) | -88.1% (active) | -94.7% (active) | -93.1% (active) | -89.9% (active) | 8.02% (active) | -72.8% (active) | -83.2% (active) | -99.5% (active) | -82.9% (active) | -86.4% (active) | -91.4% (active) | -95.5% (active) | -81.4% (active) |
| COC(C(=O)C(O)C(C)O)C1Cc2cc3cc(OC4CC(OC(C)=O)C(OC5CC(O)C(OC)C(C)O5)C(C)O4)cc(O)c3c(O)c2C(=O)C1OC1CC(OC2CC(OC3CC(C)(O)C(OC(=O)C(C)C)C(C)O3)C(O)C(C)O2)C(O)C(C)O1 (stereo not drawn) | 8.85% (active) | -12.6% (active) | 7.22% (active) | -5.14% (active) | -10.2% (active) | -16.5% (active) | -60.9% (active) | -39.3% (active) | 0.268% (active) | -83.5% (active) | -32.2% (active) | -68.4% (active) | -89.1% (active) | -26.3% (active) | -24.6% (active) | 2.42% (active) | -14.4% (active) | -78.2% (active) | -19.1% (active) | – |
| N#CCc1ccccc1 | 102% (inactive) | 96.3% (inactive) | 105% (inactive) | 97.4% (inactive) | 106% (inactive) | 82.2% (inactive) | 99.4% (inactive) | 101% (inactive) | 101% (inactive) | 107% (inactive) | 113% (inactive) | 98.3% (inactive) | 111% (inactive) | 98.4% (inactive) | 111% (inactive) | 93.4% (inactive) | 104% (inactive) | 96.5% (inactive) | 103% (inactive) | 98.5% (inactive) |
| CC[C@@]1(O)C[C@H](OC2CC(N(C)C)C(O)C(C)O2)c2c(cc3c(c2O)C(=O)c2c(O)ccc(O)c2C3=O)[C@H]1C(=O)OC (stereo partly drawn) | -79.6% (active) | -62.3% (active) | -78.6% (active) | -69.6% (active) | -64% (active) | -68.9% (active) | -70.1% (active) | -84.8% (active) | -97.5% (active) | -80.1% (active) | -77.8% (active) | -73.7% (active) | -87.4% (active) | -70.9% (active) | -66.3% (active) | -61% (active) | -81.5% (active) | -88.5% (active) | -67.7% (active) | -93.1% (active) |
| COc1cc(/C=C\[N+](=O)[O-])ccc1O | 83.1% (inactive) and 77.3% (inactive) | 91.2% (inactive) and 98.3% (inactive) | 85.7% (inactive) | 99.8% (inactive) and 101% (inactive) | 96.6% (inactive) and 94% (inactive) | 73.2% (inactive) and 102% (inactive) | -37.6% (active) and 87.2% (inactive) | 89.2% (inactive) and 76.1% (inactive) | 43.2% (inactive) and 90.8% (inactive) | 73.6% (inactive) and 104% (inactive) | 27.4% (inactive) and 61.2% (inactive) | 26.5% (inactive) and 48.1% (inactive) | 50.4% (inactive) and 96.4% (inactive) | 91.6% (inactive) and 83.6% (inactive) | 23.2% (inactive) and 56% (inactive) | 75.5% (inactive) and 87.6% (inactive) | 110% (inactive) and 104% (inactive) | 70.5% (inactive) and 83.2% (inactive) | 61.2% (inactive) and 90.5% (inactive) | 71.3% (inactive) and 52.1% (inactive) |
| [O-][n+]1ccccc1S | 73.5% (inactive) | 95.8% (inactive) | 64.1% (inactive) | 58% (inactive) | 8.67% (active) | 97.1% (inactive) | -34.7% (active) | 30.4% (inactive) | 46.3% (inactive) | 16.1% (inactive) | 32.3% (inactive) | 31.2% (inactive) | 110% (inactive) | 58.7% (inactive) | 46.9% (inactive) | 70.7% (inactive) | 44.4% (inactive) | 67.6% (inactive) | 23.9% (inactive) | – |
| Cc1ccc(C(=O)C2C(c3ccccc3)N2C2CCCCC2)cc1 (stereo not drawn) | 102% (inactive) and 88.4% (inactive) | 100% (inactive) and 94.7% (inactive) | 107% (inactive) | 112% (inactive) and 101% (inactive) | 98.6% (inactive) and 92% (inactive) | 78.1% (inactive) | 90.5% (inactive) and 75.5% (inactive) | 99.9% (inactive) and 105% (inactive) | 101% (inactive) and 97.6% (inactive) | 126% (inactive) and 110% (inactive) | 105% (inactive) and 111% (inactive) | 87.3% (inactive) and 83% (inactive) | 98.1% (inactive) and 97.9% (inactive) | 117% (inactive) and 112% (inactive) | 111% (inactive) and 96.8% (inactive) | 111% (inactive) and 102% (inactive) | 106% (inactive) | 99.9% (inactive) and 103% (inactive) | 89.9% (inactive) and 98.6% (inactive) | 93.8% (inactive) and 92.2% (inactive) |
| O=C1C(=O)c2ccccc2-c2ccccc21 | -54.3% (active) | -88.3% (active) | 101% (inactive) | -70% (active) | 3.18% (active) | -87.7% (active) | -58.5% (active) | -47.9% (active) | -88.2% (active) | -63.5% (active) | -100% (active) | -37.4% (active) | -93.6% (active) | -39% (active) | -93.2% (active) | -88.7% (active) | -97.4% (active) | -92.7% (active) | -95.6% (active) | -83.8% (active) |
| C#CC1(O)CCC(C(C)(C)C)CC1 (stereo not drawn) | 105% (inactive) | 111% (inactive) | 110% (inactive) | 115% (inactive) | 112% (inactive) | 87.9% (inactive) | 122% (inactive) | 94.2% (inactive) | 107% (inactive) | 114% (inactive) | 114% (inactive) | 121% (inactive) | 115% (inactive) | 119% (inactive) | 115% (inactive) | 103% (inactive) | 97.7% (inactive) | 102% (inactive) | 97% (inactive) | 108% (inactive) |
| C[C@]12CC[C@H]3[C@@H](CCC4=CC(=O)CC[C@@H]43)[C@@H]1CC[C@@H]2OC(=O)N(CCCl)N=O | 55.7% (inactive) | 55.8% (inactive) | 45.6% (inactive) | 44.8% (inactive) | -37.9% (active) | -11% (active) | 39.7% (inactive) | 40.7% (inactive) | 17.9% (inactive) | 58.8% (inactive) | 1.81% (active) | 29.5% (inactive) | 91.7% (inactive) | 76.3% (inactive) | 69.9% (inactive) | 23.7% (inactive) | 12.3% (inactive) | -0.439% (active) | 84.4% (inactive) | 49% (inactive) |
| O=C(CCl)Nc1ccc(Cl)cc1 | 28.4% (inactive) | 50.7% (inactive) | 78.3% (inactive) | 75.1% (inactive) | 99.8% (inactive) | 57.8% (inactive) | -96.3% (active) | 85.1% (inactive) | 44.7% (inactive) | 52.3% (inactive) | 76.1% (inactive) | 19.4% (inactive) | 28% (inactive) | 46.7% (inactive) | 35.2% (inactive) | 41.9% (inactive) | 68.8% (inactive) | 105% (inactive) | 69.9% (inactive) | 47.1% (inactive) |
| O=C(CBr)Nc1ccccc1 | 93.1% (inactive) | 98.4% (inactive) | 97.9% (inactive) | 109% (inactive) | 107% (inactive) | 101% (inactive) | -84% (active) | 98.5% (inactive) | 102% (inactive) | 116% (inactive) | 102% (inactive) | 39.4% (inactive) | 54.7% (inactive) | 95.3% (inactive) | 107% (inactive) | 90.1% (inactive) | 103% (inactive) | 106% (inactive) | 99.5% (inactive) | 84.4% (inactive) |
| [Cl][Hg][c]1ccc(Cl)s1 | 51.1% (inactive) | 50.1% (inactive) | 91.3% (inactive) | 87.8% (inactive) | 83.7% (inactive) | -70% (active) | -98.1% (active) | 97.2% (inactive) | -54.5% (active) | -81.2% (active) | 62.5% (inactive) | -0.908% (active) | -69.8% (active) | -47.2% (active) | -90% (active) | 25.2% (inactive) | 100% (inactive) | -3.52% (active) | 16.4% (inactive) | -54.5% (active) |
